Compound activity from PubChem.
Many of the other results were omitted from the sample, so hits are more common in it than they were.
ST2 IL33 inh: inhibitors of human ST2 (IL1RL1) binding to IL-33, primary screen, biochemical, AlphaLISA; AlphaLISA ST2-Fc/biotin-IL-33 interaction, 1 h; Interleukin-1 receptor-like 1 (Homo sapiens), Q01638; inhibition, % for hits at 17 µM; hit rate 2.3% among 78,000; in the data active means inhibition above about 30%
Target sequence (Q01638 whole entry, looked up): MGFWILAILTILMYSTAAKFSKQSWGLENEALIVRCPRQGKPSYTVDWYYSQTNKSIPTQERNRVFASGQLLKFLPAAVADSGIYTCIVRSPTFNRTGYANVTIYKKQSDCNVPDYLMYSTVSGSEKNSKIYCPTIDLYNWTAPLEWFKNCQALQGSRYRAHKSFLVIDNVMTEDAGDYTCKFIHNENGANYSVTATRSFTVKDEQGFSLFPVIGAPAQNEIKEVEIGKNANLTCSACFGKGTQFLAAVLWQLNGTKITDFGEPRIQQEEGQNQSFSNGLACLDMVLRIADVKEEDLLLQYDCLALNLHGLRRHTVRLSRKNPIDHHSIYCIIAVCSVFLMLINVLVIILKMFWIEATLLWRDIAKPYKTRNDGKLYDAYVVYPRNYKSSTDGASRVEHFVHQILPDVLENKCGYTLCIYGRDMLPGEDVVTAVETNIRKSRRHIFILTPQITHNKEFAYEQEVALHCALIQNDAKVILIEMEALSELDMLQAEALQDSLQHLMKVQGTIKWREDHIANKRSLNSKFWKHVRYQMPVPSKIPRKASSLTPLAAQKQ
The depositor's hits bear a star; i = inactive; ! = not confirmed by another sample.

SMILES | ST2 IL33 inh
O=C1C(N2CCOCC2)=CC(=NS(=O)(=O)c2ccccc2)c2ccccc21 | 41%*
CCn1ccc(CN2CC[C@@H](c3ccc(F)cc3)[C@H](O)C2)n1 | i
CCOC(=O)c1c(C)[nH]c(C(=O)CSc2nc(C)nc3sc4c(c23)CCC4)c1C | i
COc1ccc(N/C=C(/c2cc(O)ccc2O)[N+](=O)[O-])cc1 | 45%*
CCSC1=N/C(=C\c2ccc(N(CC)CC)cc2OC)C(=O)S1 | 65%*
Cc1ccnc(NS(=O)(=O)c2ccc(NC(=O)CC34CC5CC(CC(C5)C3)C4)cc2)n1 | i
Cc1ccc(NC(=O)COc2ccc(C)cc2)cc1 | i
Cc1ccccc1NCC(=O)c1ccc([N+](=O)[O-])cc1 | 48%*
CN(C)S(=O)(=O)CCNCCC(=O)N1CCCc2ccccc21 | i
Nc1ccc(N)c2c1C(=O)c1c(N)ccc(N)c1C2=O | 94%*
COc1ccccc1CNC(=O)C[C@@H]1CCNC[C@@H]1Cc1cc(-c2ccccc2)on1 | i
COCc1nc(C)c(CNC(=O)c2oc3ccc(C)cc3c2C)s1 | i
O=S(=O)(Cc1ccccc1)NCc1nc2cccnc2n1Cc1ccc(Cl)cc1 | i
Cc1ccc(-c2cc(=O)c(=O)[nH][nH]2)cc1 | i
COc1cccc2ccc(-c3nccn3CCN(C)C)nc12 | i
Cc1cc(C)cc(Oc2coc3cc(OC(=O)C(C)(C)C)ccc3c2=O)c1 | i
CCN(CC)c1ccc(N=Cc2cccc(OC)c2O)cc1 | 94%*
Cc1ccc(NS(=O)(=O)c2ccc3[nH]cc(C(=O)N4CCOCC4)c(=O)c3c2)c(C)c1 | i
CCN(CC)c1ccc(NC(=O)c2cnccn2)cc1 | 56%*
Cc1noc(C)c1-c1nc(CC(C)C)nn1-c1ccc2c(c1)OCO2 | i
COc1cc(C=Nc2ccc(Nc3ccccc3)cc2)c([N+](=O)[O-])cc1OC | 57%*
COc1ccc(-c2nccn2CCc2ccccn2)c(OC)c1 | i
COc1ccc2nc(CCNC(=O)CC(=O)Nc3cc(C)cc(C)c3)[nH]c2c1 | i
NCCCCCC(=O)O | i
CCn1nc(C)c(NC(=O)CN2CCCC2c2cc(C(C)C)on2)c1C (stereo not drawn) | i
SMILES | ST2 IL33 inh
O=C(NCc1ccccc1)N1Cc2[nH]cnc2C[C@H]1c1nc(-c2ccc3c(c2)OCO3)no1 | i
CC1CCc2c(sc(NC(=O)c3ccccc3Cl)c2C(=O)NCc2ccco2)C1 (stereo not drawn) | i
CCC1Oc2ccccc2N(CC(=O)NCCCN2CCOCC2)C1=O (stereo not drawn) | i
COc1ccc(N2CCN(C3CCCN(C(=O)C4(O)CCCC4)C3)CC2)cc1 (stereo not drawn) | i
COc1cccc(OC)c1C(=O)Nc1ccccc1Br | i
O=C(c1ccccc1[N+](=O)[O-])N1CCCCC1 | i
CC1CCCN(C(=O)Cn2nnc(-c3ccccc3Cl)n2)C1 (stereo not drawn) | i
C=CCOC(=O)C1=C(C)Nc2ncnn2C1c1cccnc1 (stereo not drawn) | i
COc1ccc(N2CC(NC(=O)c3ccco3)CC2=O)cc1 (stereo not drawn) | i
Cc1noc([C@@H]2C[C@H](NC(=O)c3ccco3)CN2C)n1 | i
CCc1c(C)nn(CC(=O)N2CCCN(C)C3(CCN(C)CC3)C2)c1C | i
C=CCSc1nnc2c(n1)OC(c1ccc3c(c1)OCO3)Nc1ccccc1-2 (stereo not drawn) | i
NC(=O)c1ccccc1 | i
COCCNC(=O)[C@@H](C)[C@@H]1CC[C@@]2(C)CC[C@H](NC(=O)C3CC3)[C@@H](C)[C@@H]2[C@H]1O | i
CN(C)c1ccc(/C=C2\N=C(c3ccccc3Br)OC2=O)cc1 | 41%*
COc1ccc(C2CC(c3ccccc3O)=NN2)cc1OC (stereo not drawn) | i
Cc1ccc(S(=O)(=O)n2c([N+](=O)[O-])cnc2C)c(C)c1 | i
Cc1c(C(=O)Cc2ccccc2)n(C)c2ccccc12 | 37%*
O=C(NC1CCCCC1)N[C@H]1CO[C@H]2[C@@H]1OC[C@@H]2n1nnnc1Oc1ccc(-n2ccnc2)cc1 | i
CNC(=O)CC1C(=O)NCCN1C(=O)c1cc2ccccc2n1C (stereo not drawn) | i
Cc1ccc2cc(N=Cc3cc(Cl)cc(I)c3O)ccc2n1 | i
CC1CC(=O)C2=C(C1)OC(N)=C(C#N)C2c1ccco1 (stereo not drawn) | i
COC(=O)[C@@H]1Cc2ncn(C(C)C)c2CN1S(=O)(=O)c1ccc(OC)cc1 | i
O=C1c2ccc(Oc3ccc4c(c3)C(=O)N(c3nccs3)C4=O)cc2C(=O)N1c1nccs1 | i
COc1cc2c(cc1OC)C(C(=O)NCCC1=CCCCC1)C(c1ccccc1F)N(C)C2=O (stereo not drawn) | i
SMILES | ST2 IL33 inh
O=C1NC(=Nc2ccccc2Cl)S/C1=C/c1ccc([N+](=O)[O-])cc1 | 31%*
NC1=NC(=O)/C(=C\c2ccc(-c3ccc(Cl)c([N+](=O)[O-])c3)o2)S1 | 40%*
CC(C)[C@@H](C)n1c(CCc2ccccc2)n[nH]c1=O | i
Cc1csc2ncc(C(=O)Nc3ccon3)c(=O)n12 | 97%*!
Clc1ccc2nc(-c3ccco3)c(Nc3ccc4c(c3)OCO4)n2c1 | i
CC(C)c1ccccc1NS(=O)(=O)c1ccc(F)cc1 | i
N#Cc1c(N)nc(SCc2ccccc2)c(C#N)c1-c1ccccc1 | i
COc1cccc(C2C3=C(CC(C)(C)CC3=O)Nc3nc(SCc4ccccc4)nn32)c1 (stereo not drawn) | i
COc1cc(/C=C2\SC(N)=NC2=O)cc(OC)c1O | i
Cc1ccc(CCNC(=O)C2CC(=O)N(CCC(C)C)C2)cc1 (stereo not drawn) | i
Cc1ccc(N2C(=O)C(N3C(=O)c4cccc([N+](=O)[O-])c4C3=O)C2c2cccs2)cc1Cl (stereo not drawn) | i
Cc1cccc(C2=N/C(=C\C=C\c3ccccc3)C(=O)O2)c1 | 37%*
N#CCc1nc(-c2ccc(-c3ccccc3)cc2)cs1 | i
CSc1nc2c(c(=O)[nH]1)C(c1cccc(O)c1)C1=C(CC(C)(C)CC1=O)N2 (stereo not drawn) | i
Cc1ccc(O)c(N=Cc2cc(Cl)cc(Cl)c2O)c1 | i
O=C(NCCN1CCOCC1)c1cc2c(=O)oc3ccccc3c2s1 | i
O=S(=O)(c1ccc(Cl)cc1)N(CCCN1CCOCC1)Cc1cccs1 | i
COc1cccc(-c2nc3cc(N=Cc4cccc(OC)c4O)ccc3o2)c1 | i
CC(C)c1cc(C(F)(F)F)nc(S[C@H]2CC(=O)[C@@H]3OC[C@H]2O3)n1 | i
Cn1cc(C(=O)N2CCC(C(N)=O)CC2)c2c3ccccc3n(C)c2c1=O | i
O=C(Nc1ccc2nc(-c3ccccn3)c(-c3ccccn3)nc2c1)N1CCOCC1 | i
O=C(c1cccs1)N1CCCCCC1 | i
CC1(C)CC2CC(C)(CN2C(=O)c2cc(-c3ccc(Br)cc3)on2)C1 (stereo not drawn) | i
Cc1ccc(C(c2sc3nc(C)nn3c2O)N2CCC(O)CC2)cc1 (stereo not drawn) | i
